PubChem BioAssay
Calls of active or inactive are those of the source.

Test system: wheat germ agglutinin (Triticum aestivum), Alexa647-labelled
Assay: Alexa647-WGA lectin binding to printed small molecules – biochemical, small-molecule microarray, 635/667 nm fluorescence, artefact control for SMM control-protein annotation, profiling panel (AID 1140);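 further: score merges 667 nm feature emission with signal to noise over triplicate slides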
Details: WGA-A647 binding, 635 nm fluorescence, higher = more signal

| SMILES | composite z-score |
| --- | --- |
| COc1cc(C(O)C2C=CC3C(=O)N(c4ccccc4)C(=O)C3N2Nc2ccc(C#N)cc2)cc(OC)c1OC (configuration not stated) | 1.51 |
| O=C1C2C=CC(C(O)c3ccc(B(O)O)cc3)N(Nc3ccccc3)C2C(=O)N1c1ccccc1 (configuration not stated) | -0.0504 |
| NCCCCCCNC(=O)[C@H]1C[C@H]2C(=O)NCC(=O)N2[C@H]1c1cccc(OCCO)c1 | 1.08 |
| COc1cccc(C(=O)O[C@H]2CC[C@]3(C)C4=C(CCC3C2(C)C)[C@]2(C)CC[C@H]([C@H](C)CCCC(C)C)[C@@]2(C)CC4)c1 (some centres not stated) | 0.258 |
| CCOC(=O)C[C@H]1[C@H](OC(=O)Cc2ccc3c(c2)OCO3)[C@@H](NC(=O)c2ccc(-c3ccccc3)cc2)c2cc(OCCCO)ccc2N1C(=O)c1ccccc1 | 0.507 |
| O=C1OCCC=C[C@H]2OC34C=CCN(Cc5ccccc5)C(=O)[C@H]3N(CCCCCO)C(=O)[C@@H]4C12 (some centres not stated) | 0.809 |
| CS(=O)(=O)CCOC(=O)C1=CC(CCCO)=CC(c2cccs2)N(Cc2cc3c(cc2Br)OCO3)C=C1C(=O)OCCS(C)(=O)=O (configuration not stated) | 1.05 |
| O=C1O[C@@H](c2ccccc2)[C@@H](c2ccccc2)N2[C@@H](c3ccc(OCCO)cc3)[C@]3(C(=O)Nc4ccc(C#CC5=CCCCC5)cc43)[C@@H](C(=O)O)[C@H]12 | 0.997 |
| C=CC[C@@]1(C(=O)NCC(O)CO)N=C(c2ccc(OCCCO)cc2)O[C@@H]1c1ccccc1N=[N+]=[N-] (some centres not stated) | 1.12 |
| NC(=O)NCC#Cc1ccc2c(c1)[C@]1(C(=O)N2)[C@H](C(=O)NC[C@H](O)c2ccccc2)[C@H]2C(=O)O[C@H](c3ccccc3)[C@H](c3ccccc3)N2[C@@H]1c1ccc(O)cc1 | 1.09 |
| CC(=O)NCCCC[C@@H]1NC(=O)[C@H]2C[C@@H](C(=O)NCCCCCC[N+](C)(C)C)[C@@H](c3cccc(OCCO)c3)N2C1=O | 0.656 |
| COC(=O)[C@@]1(Cc2ccc(F)cc2)[C@H]2c3cc(C(=O)N(C)C)n(CCc4ccccn4)c3C[C@H]2CN1C(=O)c1ccccc1 | -0.108 |
| CN(C)CCCNC(=O)[C@@]1(Cc2ccccc2I)c2ccccc2C(=O)N(Cc2ccccc2C(F)(F)F)[C@H]1c1ccc(CO)cc1 | -0.203 |
| NC(=O)NCC#Cc1ccc2c(c1)[C@]1(C(=O)N2)[C@H](C(=O)N2CCCCCCC2)[C@H]2C(=O)O[C@H](c3ccccc3)[C@H](c3ccccc3)N2[C@@H]1c1ccc(OCCO)cc1 | 1.36 |
| O=C(O)[C@@]1(Cc2ccccc2)N=C(c2ccc(OCCCO)cc2)O[C@H]1c1ccccc1 | 0.915 |
| CCOC(=O)C1=CCC(c2ccc([N+](=O)[O-])cc2)N(S(=O)(=O)c2ccc(C)cc2)C1 (configuration not stated) | 0.44 |
| COCCOC(=O)N1C(=O)[C@@]2(c3cc(C#CCCO)ccc31)[C@H](c1ccc(O)cc1)N1[C@H](c3ccccc3)[C@H](c3ccccc3)OC(=O)[C@H]1[C@@H]2C(N)=O | 0.0204 |
| COc1ccc(C(O)C2C=CC3C(=O)NC(=O)C3N2Nc2ccccn2)cc1OCc1ccccc1 (configuration not stated) | 0.532 |
| O=C1OCC=C[C@H]2OC34C=CCN(c5ccc6ccccc6c5)C(=O)[C@H]3N(CCCO)C(=O)[C@@H]4[C@@H]12 (some centres not stated) | -0.645 |
| CCC[C@@H]1C=C(C(=O)O)[C@H](c2ccc(C)cc2)N1S(=O)(=O)c1ccc(C)cc1 | 0.945 |
| COC(=O)c1ccc(C23CC2(C(NP(=O)(c2ccccc2)c2ccccc2)c2ccccc2)C3)cc1 (configuration not stated) | 1.15 |

Target: Luciferin 4-monooxygenase (Photinus pyralis) (UniProt P08659)
Assay: inhibition of purified Photinus pyralis luciferase – biochemical, luminescence, purified enzyme, 2006 set, primary screen (AID 1141);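 further: cell-free assay with purified firefly luciferase at 100 ng per well in PBS; test concentration not given here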
Details: purified firefly luciferase, SteadyGlo luminescence, 30 min; higher = more signal, called active from +8 up or from −8 down

Sequence of Luciferin 4-monooxygenase (Photinus pyralis) (P08659 whole entry, looked up): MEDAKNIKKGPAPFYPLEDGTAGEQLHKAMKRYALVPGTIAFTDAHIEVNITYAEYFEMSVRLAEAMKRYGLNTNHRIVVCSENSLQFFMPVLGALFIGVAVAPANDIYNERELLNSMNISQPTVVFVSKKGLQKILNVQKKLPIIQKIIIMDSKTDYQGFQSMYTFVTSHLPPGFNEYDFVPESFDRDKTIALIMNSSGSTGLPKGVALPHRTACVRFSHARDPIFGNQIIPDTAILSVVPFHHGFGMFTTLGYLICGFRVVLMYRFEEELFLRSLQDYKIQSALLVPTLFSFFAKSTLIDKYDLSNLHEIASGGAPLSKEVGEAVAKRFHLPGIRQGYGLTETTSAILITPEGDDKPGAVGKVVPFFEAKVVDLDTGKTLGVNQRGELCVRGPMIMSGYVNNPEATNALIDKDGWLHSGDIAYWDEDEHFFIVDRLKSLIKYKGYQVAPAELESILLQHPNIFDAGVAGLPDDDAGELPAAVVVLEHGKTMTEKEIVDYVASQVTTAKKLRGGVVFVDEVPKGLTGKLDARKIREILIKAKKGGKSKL

| SMILES | z-score |
| --- | --- |
| O=C1O[C@H](c2ccccc2)[C@H](c2ccccc2)N2[C@H]1[C@@H](C(=O)N1CCN(c3ncccn3)CC1)[C@]1(C(=O)Nc3ccccc31)[C@H]2c1ccc(OCCO)cc1 | 0.546 (inactive) |
| C=CCNC(=O)[C@@H]1[C@H]2C(=O)O[C@H](c3ccccc3)[C@H](c3ccccc3)N2[C@H](c2ccc(OCCO)cc2)[C@@]12C(=O)Nc1ccccc12 | -8.15 (active) |
| CC(C)C[C@@H]1NC(=O)[C@@H]2C[C@H](C(=O)NCCCCCC[N+](C)(C)C)[C@H](c3ccc(O)cc3)N2C1=O | 0.0519 (inactive) |
| CCCC[C@H]1OB(O)C[C@H]2C1=C(C)C[C@H]1C(=O)N(Cc3ccccc3)C(=O)[C@H]12 | -1.15 (inactive) |
| COc1ccc(C#Cc2ccc3c(c2)[C@]2(C(=O)N3)[C@H](C(=O)NC[C@H](O)c3ccccc3)[C@H]3C(=O)O[C@H](c4ccccc4)[C@H](c4ccccc4)N3[C@@H]2c2ccc(OCCO)cc2)cc1 | -1.58 (inactive) |
| COCCOC(=O)N1C(=O)[C@@]2(c3cc(C#CCNC(N)=O)ccc31)[C@H](c1ccc(O)cc1)N1[C@H](c3ccccc3)[C@H](c3ccccc3)OC(=O)[C@H]1[C@@H]2C(=O)Nc1nc2ccccc2s1 | -2.38 (inactive) |
| COC(=O)[C@@]1(Cc2ccccc2)[C@H]2c3cc(C(=O)N4CCCC4)n(Cc4ccc(C)o4)c3C[C@H]2CN1C(=O)c1ccccc1 | -2.68 (inactive) |
| COc1cc2c(cc1OC)CN(C(=O)[C@@H]1[C@H]3C(=O)O[C@H](c4ccccc4)[C@H](c4ccccc4)N3[C@H](c3ccccc3OCCO)[C@@]13C(=O)Nc1ccc(C#CCNC(N)=O)cc13)CC2 | -1.64 (inactive) |
| COC(=O)[C@@]1(Cc2ccc(OC)cc2)[C@H]2c3cc(C(=O)N(C)C)n(Cc4c(OC)[nH]cc(C)c4=O)c3C[C@H]2CN1C(=O)c1ccccc1 | 0.151 (inactive) |
| COCCOC(=O)N1C(=O)[C@@]2(c3cc(C#CCCO)ccc31)[C@H](C(=O)NC[C@H](O)c1ccccc1)[C@H]1C(=O)O[C@H](c3ccccc3)[C@H](c3ccccc3)N1[C@@H]2c1ccc(O)cc1 | 0.788 (inactive) |
| COC(=O)[C@]1(Cc2ccccc2N=[N+]=[N-])N=C(c2ccc(OCCCO)cc2)O[C@@H]1c1ccccc1N=[N+]=[N-] | -1.42 (inactive) |
| [N-]=[N+]=NCc1ccccc1[C@@H]1OC(c2ccc(OCCCO)cc2)=N[C@]1(Cc1ccccc1N=[N+]=[N-])C(=O)NCc1ccccc1 | -5.2 (inactive) |
| Cc1ccc(S[C@]2(C(=O)NC3CC3)CC(=O)N(C3CCCCC3)[C@@H]2c2ccc(CO)cc2I)cc1 | 1.06 (inactive) |
| CC(C)NC(=O)[C@@H]1c2ccccc2C(=O)N(Cc2ccccc2)[C@H]1c1ccc(CO)cc1 | 0.413 (inactive) |
| [N-]=[N+]=NCc1ccccc1[C@H]1OC(c2ccc(OCCCO)cc2)=N[C@@]1(CCS(=O)(=O)c1ccccc1)C(=O)N1CCOCC1 | -1.26 (inactive) |
| COc1cc(C(O)C2C=CC3C(=O)N(c4ccccc4)C(=O)C3N2Nc2ccc(C#N)cc2)cc(OC)c1OC (configuration not stated) | 0.282 (inactive) |
| O=C1C2C=CC(C(O)c3ccc(B(O)O)cc3)N(Nc3ccccc3)C2C(=O)N1c1ccccc1 (configuration not stated) | -0.331 (inactive) |
| NCCCCCCNC(=O)[C@H]1C[C@H]2C(=O)NCC(=O)N2[C@H]1c1cccc(OCCO)c1 | -1.7 (inactive) |

| SMILES | z-score |
| --- | --- |
| COc1cccc(C(=O)O[C@H]2CC[C@]3(C)C4=C(CCC3C2(C)C)[C@]2(C)CC[C@H]([C@H](C)CCCC(C)C)[C@@]2(C)CC4)c1 (some centres not stated) | -0.843 (inactive) |
| CCOC(=O)C[C@H]1[C@H](OC(=O)Cc2ccc3c(c2)OCO3)[C@@H](NC(=O)c2ccc(-c3ccccc3)cc2)c2cc(OCCCO)ccc2N1C(=O)c1ccccc1 | -1.16 (inactive) |
| O=C1OCCC=C[C@H]2OC34C=CCN(Cc5ccccc5)C(=O)[C@H]3N(CCCCCO)C(=O)[C@@H]4C12 (some centres not stated) | 0.0657 (inactive) |
| CS(=O)(=O)CCOC(=O)C1=CC(CCCO)=CC(c2cccs2)N(Cc2cc3c(cc2Br)OCO3)C=C1C(=O)OCCS(C)(=O)=O (configuration not stated) | -1.16 (inactive) |
| O=C1O[C@@H](c2ccccc2)[C@@H](c2ccccc2)N2[C@@H](c3ccc(OCCO)cc3)[C@]3(C(=O)Nc4ccc(C#CC5=CCCCC5)cc43)[C@@H](C(=O)O)[C@H]12 | -6.59 (inactive) |
| C=CC[C@@]1(C(=O)NCC(O)CO)N=C(c2ccc(OCCCO)cc2)O[C@@H]1c1ccccc1N=[N+]=[N-] (some centres not stated) | -11.2 (active) |
| NC(=O)NCC#Cc1ccc2c(c1)[C@]1(C(=O)N2)[C@H](C(=O)NC[C@H](O)c2ccccc2)[C@H]2C(=O)O[C@H](c3ccccc3)[C@H](c3ccccc3)N2[C@@H]1c1ccc(O)cc1 | -0.0138 (inactive) |
| CC(=O)NCCCC[C@@H]1NC(=O)[C@H]2C[C@@H](C(=O)NCCCCCC[N+](C)(C)C)[C@@H](c3cccc(OCCO)c3)N2C1=O | 0.692 (inactive) |
| COC(=O)[C@@]1(Cc2ccc(F)cc2)[C@H]2c3cc(C(=O)N(C)C)n(CCc4ccccn4)c3C[C@H]2CN1C(=O)c1ccccc1 | 2.76 (inactive) |
| CN(C)CCCNC(=O)[C@@]1(Cc2ccccc2I)c2ccccc2C(=O)N(Cc2ccccc2C(F)(F)F)[C@H]1c1ccc(CO)cc1 | 0.606 (inactive) |
| NC(=O)NCC#Cc1ccc2c(c1)[C@]1(C(=O)N2)[C@H](C(=O)N2CCCCCCC2)[C@H]2C(=O)O[C@H](c3ccccc3)[C@H](c3ccccc3)N2[C@@H]1c1ccc(OCCO)cc1 | -0.551 (inactive) |
| O=C(O)[C@@]1(Cc2ccccc2)N=C(c2ccc(OCCCO)cc2)O[C@H]1c1ccccc1 | 1.16 (inactive) |
| CCOC(=O)C1=CCC(c2ccc([N+](=O)[O-])cc2)N(S(=O)(=O)c2ccc(C)cc2)C1 (configuration not stated) | 1.95 (inactive) |
| COCCOC(=O)N1C(=O)[C@@]2(c3cc(C#CCCO)ccc31)[C@H](c1ccc(O)cc1)N1[C@H](c3ccccc3)[C@H](c3ccccc3)OC(=O)[C@H]1[C@@H]2C(N)=O | 0.028 (inactive) |
| COc1ccc(C(O)C2C=CC3C(=O)NC(=O)C3N2Nc2ccccn2)cc1OCc1ccccc1 (configuration not stated) | 0.24 (inactive) |
| O=C1OCC=C[C@H]2OC34C=CCN(c5ccc6ccccc6c5)C(=O)[C@H]3N(CCCO)C(=O)[C@@H]4[C@@H]12 (some centres not stated) | -0.18 (inactive) |
| CCC[C@@H]1C=C(C(=O)O)[C@H](c2ccc(C)cc2)N1S(=O)(=O)c1ccc(C)cc1 | 1.79 (inactive) |
| COC(=O)c1ccc(C23CC2(C(NP(=O)(c2ccccc2)c2ccccc2)c2ccccc2)C3)cc1 (configuration not stated) | -5.98 (inactive) |
